Screening data: PubChem BioAssay, several laboratories
An excerpt weighted towards active compounds, which were near 0.5% of everything screened.
Tat export inh: blocks Tat-dependent protein export in E. coli. E. coli MC4100 TorA-mCherry Tat export, fluorescence. inhibition, % at 10 µM. 340,000 compounds, 0.036% hits. AID 488895;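 active = mean replicate inhibition at least 50% and at least half of replicates individually reaching 50%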;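 note: exported cargo escapes ClpAP degradation while cytoplasmic cargo is degraded and loses fluorescence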
phage Ecoli inh: E. coli growth loss with phage present. inhibition, % at 11.9 µM. growth absorbance. AID 651602. 360,000 compounds, 0.26% hits; in the data active = inhibition above about 11%
E coli growth-1: inhibitors of Escherichia coli growth | OD600, 23 h; stronger effect = lower value | OD600 absorbance (no concentration beside the values) | 330,000 compounds, 0.21% hits;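 active = OD600 absorbance below the run mean of sample wells minus 3.6 SD, in any replicate, cut at about 0.56 in these data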
AddAB inh: less growth of phage-infected E. coli with AddAB; inhibition, % at 11.9 µM; E. coli expressing H. pylori AddAB, absorbance growth; 330,000 compounds, 0.29% hits; in the data active = inhibition above about 12%
E coli growth-2: reduces bacterial viability in AddAB counter-screen; 330,000 compounds, 0.27% hits; E. coli V3065 growth, OD600 absorbance, 18 h; inhibition, % at 11.9 µM; AID 449728;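 active = inhibition above the campaign's mean inhibition across all tested compounds plus 3 SD, cut at about 9.9% in these data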;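 note: uninfected addAB+ strain grown without phage in ampicillin broth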
AddAB conf: confirmation screen: growth loss of phage-infected E. coli expressing H. pylori AddAB; 880 compounds, 64% hits; E. coli V3065 expressing H. pylori AddAB, T4 phage, OD; T4 phage with gene 2 nonsense mutations; shares compounds with AddAB inh; inhibition, % at 11.9 µM;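 active = mean inhibition above a set limit taken from the earlier primary screen, cut at about 13% in these data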;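 note: higher means less bacterial growth since AddAB block lets phage replicate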
RecBCD counter: AddAB counter-screen: growth loss of RecBCD+ E. coli infected with mutant T4 phage. shares compounds with AddAB inh. inhibition, % at 11.9 µM. 880 compounds, 73% hits. AID 488955. E. coli V66 + mutant T4 phage, OD growth;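 active = mean inhibition above the mean of solvent-only control wells plus 3 SD, cut at about 4% in these data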;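 note: optical density read after an 18 h incubation at 37 °C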
bact viab count: counter-screen for AddAB inhibitors: inhibitors of bacterial viability | shares compounds with AddAB inh | absorbance (AddAB counterscreen) | inhibition, % at 11.9 µM | 880 compounds, 35% hits; in the data active = inhibition above about 25%
RecBCD conf: growth loss of phage-infected V66 E. coli, RecBCD confirmation screen. shares compounds with phage Ecoli inh. E. coli V66 + T4 2- phage, growth OD. inhibition, % at 11.9 µM. 890 compounds, 45% hits;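 active = mean inhibition over triplicates exceeding the hit threshold derived in the original primary screen, cut at about 11% in these data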
Ecoli viability: bacterial viability inhibition counter-screen for RecBCD; inhibition, % at 11.9 µM; 890 compounds, 29% hits; E. coli viability, absorbance (OD) growth; shares compounds with phage Ecoli inh; in the data active = inhibition above about 20%;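 note: E. coli strain V66 grown with compound alone and no phage infection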
AddAB counter: growth loss of phage-infected AddAB E. coli, RecBCD counter-screen; inhibition, % at 11.9 µM; AID 651984; shares compounds with phage Ecoli inh; E. coli expressing H. pylori AddAB + T4 phage, OD growth; gene 2 mutant T4, recBCD-deleted host; 890 compounds, 45% hits;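 active = mean inhibition above the solvent-only control wells' mean plus 3 SD, cut at about 22% in these data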;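 note: higher means less bacterial growth from phage killing when AddAB is blocked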
Each line names hits and unclear results; the compound was inactive in the other large screens (follow-up assays come after a bar, where shown).

CCN1CCN(CC(O)COCCOc2ccc(Br)cc2)CC1 (configuration not stated)	none
O=C(NN=C/C=C/c1ccccc1)NC1CCCCC1	none (no result: Tat export inh, phage Ecoli inh, AddAB inh, E coli growth-2)
O=c1ccsn1Cc1ccccc1	phage Ecoli inh 14, E coli growth-1 0.044, AddAB inh 75 | AddAB conf 102 | RecBCD counter 29 | bact viab count 26 | RecBCD conf inactive | Ecoli viability inactive | AddAB counter 77
CCCCC(=O)NC(c1ccccc1)c1ccc2cccnc2c1O (configuration not stated)	phage Ecoli inh 24, AddAB inh 26, E coli growth-2 31 (no result: E coli growth-1) | AddAB conf 27 | RecBCD counter 25 | bact viab count inactive | RecBCD conf 12 | Ecoli viability inactive | AddAB counter 29
COc1cc2nc(Nc3ccc(C)c(Cl)c3)nc(N)c2cc1OC	none
Cc1ccc(C(=O)NN=C2SCC(=O)N2c2cc(C)ccc2C)cc1	none (no result: Tat export inh, phage Ecoli inh, AddAB inh, E coli growth-2)
Cc1cc(C)cc(N=C2NC(=O)/C(=C/c3cccs3)S2)c1	none
COc1cccc(NC(=O)CN(C)C(=O)c2cc3ccccc3cc2OC)c1	none
CN[C@@H]1[C@H](O)[C@H](NC)[C@H]2O[C@@]3(O)C(=O)C[C@@H](C)O[C@H]3O[C@@H]2[C@H]1O	Tat export inh 119, phage Ecoli inh 52, E coli growth-1 0.51, AddAB inh 35, E coli growth-2 34 | AddAB conf 78 | RecBCD counter 47 | bact viab count 57 | RecBCD conf 58 | Ecoli viability 35 | AddAB counter 75
C/C(=N\N=C1\NC(=O)C(CC(=O)O)S1)c1ccccn1 (configuration not stated)	phage Ecoli inh 26, AddAB inh 19, E coli growth-2 17 (no result: Tat export inh, E coli growth-1) | AddAB conf 26 | RecBCD counter 22 | bact viab count inactive | RecBCD conf 22 | Ecoli viability 25 | AddAB counter 28
CC[n+]1c(/C=C/c2ccc(OC)c(OC)c2)ccc2ccccc21	none
O=C(COC(=O)c1cc(S(=O)(=O)N2CCCC2)ccc1O)Nc1ccc(F)cc1F	none
Oc1ccccc1C(Nc1nccs1)c1ccc2cccnc2c1O (configuration not stated)	phage Ecoli inh 12, AddAB inh 13, E coli growth-2 17 | AddAB conf inactive | RecBCD counter 12 | bact viab count inactive | RecBCD conf inactive | Ecoli viability inactive | AddAB counter inactive
O=[N+]([O-])c1ccc(NC(c2ccccc2)c2ccc3cccnc3c2O)cc1 (configuration not stated)	none (no result: AddAB inh, E coli growth-2)
O=C(N/N=C/c1ccc([N+](=O)[O-])o1)C1CC1	phage Ecoli inh 35, AddAB inh 100, E coli growth-2 73 (no result: E coli growth-1) | AddAB conf 99 | RecBCD counter 23 | bact viab count 71 | RecBCD conf 12 | Ecoli viability inactive | AddAB counter 100
O=C(CCN1CCOCC1)c1ccccc1	none
CCCC(=O)NC(c1ccc(OC)cc1)c1ccc2cccnc2c1O (configuration not stated)	phage Ecoli inh 31, AddAB inh 28, E coli growth-2 30 | AddAB conf 25 | RecBCD counter 25 | bact viab count inactive | RecBCD conf 16 | Ecoli viability 23 | AddAB counter 23
C/C(CC(=O)Nc1cc(Cl)ccc1Cl)=N\NC(=O)c1ccco1	none (no result: E coli growth-1)
